Screens deposited in PubChem by ICCB-Longwood Screening Facility, Harvard Medical School.
In the library only some 0.68% were active in any assay of this set; here they are far more common.
Sa RN4220 lethal – kills Staphylococcus aureus RN4220. S. aureus RN4220 growth, OD600, 16 h. inhibition, % (concentration not given with the values). actives 0.33% (n = 330,000). AID 1259311; in the data active means inhibition above about 85%;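 further: plate controls were untreated cells for no effect and reference antibiotic for full effect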
Mtb hypoxia rep – reduces hypoxia-regulated biosensor signal in M. tuberculosis; AID 1159583; actives 0.1% (n = 300,000); M. tuberculosis hypoxia-regulated fluorescent reporter, fluorescence; fluorescence inhibition, % (no concentration beside the values); in the data active means fluorescence inhibition mostly above about 23%, no sharp cut-off; inactive means mostly below about 17%
Sa ugtP lethal – kills S. aureus RN4220 lacking UgtP. growth inhibition, % (concentration not given with the values). actives 0.54% (n = 330,000). S. aureus RN4220 ugtP deletion, OD600 growth, 16 h; in the data active means growth inhibition above about 68%;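 further: plate controls were untreated wells for no effect and antibiotic for full effect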
* hit, by the source's call; . = no result given.

SMILES	Sa RN4220 lethal	Mtb hypoxia rep	Sa ugtP lethal
CCOc1ccc(C(=O)Nc2ccc(N3CCN(C)CC3)cc2)cc1	6	18	11
Cc1ccc2nc(N3C(=O)C(O)=C(C(=O)c4ccco4)C3c3cccs3)sc2c1 (stereo not given)	-1	1	11
CN1CCN(c2ccc(NC(=S)NC(=O)/C=C/c3ccco3)cc2)CC1	0	10	89*
COc1ccc(-n2c(SCc3ccc([N+](=O)[O-])cc3)nnc2-c2ccccc2)cc1	5	.	36
CCC[C@@H](CN1CCC[C@H]1CN1C(N)=NC[C@H]1CC(C)C)N1C[C@@H]([C@H](C)CC)N(CCCC2CCCC2)C1=N	101*	.	101*
COC(=O)c1ccc(C=Cc2c(-c3ccsc3)sc3ccccc23)cc1	-10	1	22
CCOc1ccc(N(CC(=O)NN=Cc2ccccn2)S(=O)(=O)c2ccc(Cl)cc2)cc1	-1	0	2
O=C(/C=C/c1ccco1)Nc1ccccc1N1CCCC1	6	25	10
CCCc1ccc(Oc2cn[nH]c2-c2ccc(O)c(C)c2O)cc1	99*	13	100*
CC(C)(C)c1ccc(OCC(=O)NNC(=S)NC(=O)c2ccco2)c(Br)c1	99*	-3	98*
COc1cccc(C(=O)NNC2=C(C(=O)C(F)(F)F)CCC2)c1	-6	0	93*
CCCC(CN1CCCC1CN1C(N)=NCC1Cc1ccccc1)N1CC(Cc2ccccc2)N(CCCC2CCCC2)C1=N (stereo not given)	101*	.	101*
O=C(NC(=S)NCc1ccccc1)c1ccccc1F	0	12	4
FC(F)(F)c1cc(CCN2CCNCC2CC2CCCCC2)cc(C(F)(F)F)c1 (stereo not given)	9	.	-35
CCN1CC2C3C(=O)N(Cc4ccccc4)C(=O)C3[C@](Cc3ccccc3)(C1=O)N2C(=O)c1ccc(Cl)c(Cl)c1 (stereo not given in full)	8	-6	14
COc1c(O)cccc1C=NNC(=O)Cn1ccnc1C	4	7	18
CCOC(=O)C1C2COc3ccc(Br)cc3C2N2C(=O)N(c3ccc(C)cc3)C(=O)[C@@]12C (stereo not given in full)	1	12	-21
CCCn1nnc(NC(=O)c2ccccc2Cl)n1	2	-1	13
Cc1cc(C(=O)NN=Cc2ccc([N+](=O)[O-])s2)n[nH]1	100*	.	98*
COc1ccc(-n2sc3c(c2=S)-c2cc(OC)ccc2NC3(C)C)cc1	-5	.	84*
CCCCN1C(=N)N(C(CCC)CN2CCCC2CN2C(N)=NCC2Cc2ccccc2)CC1C(C)CC (stereo not given)	-7	.	-1
Cc1ccc2nc(N3C(=O)C(O)=C(C(=O)c4ccc(C)o4)C3c3ccc(O)cc3)sc2c1 (stereo not given)	44	0	87*
COc1ccc2c(c1)c1c(n2C)C2CC=C(CO)C(C1)N2C (stereo not given)	6	5	-3
CC1CN(C(C)CO)C(=O)c2cccc(NS(=O)(=O)c3ccc(F)cc3)c2OC1CN(C)S(=O)(=O)c1ccccc1 (stereo not given)	11	8	6
CC(C)N=C(N)N=C(N)Nc1ccc(Cl)cc1	3	-2	-2
SMILES	Sa RN4220 lethal	Mtb hypoxia rep	Sa ugtP lethal
O=C(C1CC=CC2CCN(Cc3ccc(Cl)c(Cl)c3)C(=O)C21)N1CCN(c2ccccc2)CC1 (stereo not given)	-4	-4	-6
CC[C@@H](C)[C@@H]1CN([C@@H](CN2CCC[C@H]2CN2C(N)=NC[C@H]2C(C)C)C(C)C)C(=N)N1CCCC1CCCC1	94*	.	100*
Cc1ccc(NC(=O)C2SC(=Nc3ccccc3)C(C(=O)Nc3ccc(Cl)cc3)=C2N)cc1 (stereo not given)	-8	7	-2
O=C(CC1CC=CCC(Cc2ccc(F)cc2)C(=O)OCCNC1=O)NC(CO)Cc1ccccc1 (stereo not given)	9	16	-1
CC(=O)N1CCN(c2ccc(NC(=S)NC(=O)C=Cc3ccccc3)cc2)CC1	1	2	29
O=C(Nc1cccc(O)c1)c1cccc(C(=O)Nc2cccc(O)c2)c1	0	47*	4
CCCCCc1ccc(-c2nnc(N)s2)cc1	11	2	70
CC(=O)CC1(O)C(=O)N(Cc2ccccc2)c2ccccc21 (stereo not given)	3	5	-7
O=C(NN=Cc1ccc(F)cc1)c1c(O)c2ccccc2[nH]c1=O	5	12	8
Cc1cc(N2C(=O)C(O)=C(C(=O)c3ccco3)C2c2cccnc2)no1 (stereo not given)	5	-1	6
ON=Cc1ccccc1Oc1ccccc1	-1	.	21
CCCCc1cn(C(CCCCN)C(=O)N2CCNCC2)nn1 (stereo not given)	0	9	3
CC1(C)CC(=O)C2=C(C1)N=C1c3ccccc3C(=O)C1C2c1ccc(Cl)cc1 (stereo not given)	1	.	-6
O=C1CCN(CCc2ccccc2)CCN1C(COc1ccccc1)c1ccccc1 (stereo not given)	1	-7	1
COC(=O)C1=C(c2ccccc2)CC2CCC1N2C(=O)NCCO (stereo not given)	6	5	1
Cc1nnc(SCC2=C(C(=O)O)N3C(=O)C(NC(=O)Cn4cnnn4)C3SC2)s1 (stereo not given)	100*	.	100*
COc1ccc(-c2c[n+](CC(=O)OC3CC(C)CCC3C(C)C)c3n2CCC3)cc1 (stereo not given)	100*	.	100*
COc1ccccc1CNc1nc2nc(C)c(Cl)c(=O)n2[nH]1	0	0	1
CCn1c(SCC(=O)NN=Cc2ccc(C)o2)nnc1-c1ccc(C(C)(C)C)cc1	9	-3	-7
CC[n+]1ccc(/C=C/c2ccc(N(C)C)cc2)c2ccccc21	92*	17	95*
O=C(CSc1nnc(-c2ccc(F)cc2)o1)N1CCCCC1	2	46*	-6
CC1=C(C(=O)OCc2ccccc2)N2C(=O)[C@@H](NC(=O)COc3ccccc3)[C@H]2SC1	11	0	8
Cc1cn(C(C(=O)NCCCCCCCCCCC(=O)N2CCNCC2)C(C)O)nn1 (stereo not given)	9	18	0
CCCC(=C1c2ccccc2C(=O)N1c1ccccc1)c1ccc2[nH]ccc2c1	-4	1	28
CCc1n[nH]c(=S)n1N=C/C(C)=C\c1ccccc1	7	12	15
SMILES	Sa RN4220 lethal	Mtb hypoxia rep	Sa ugtP lethal
CC=CC(=O)Nc1cccc(C2=NOC3(C2)CC(C(N)=O)N(C(=O)c2cc([N+](=O)[O-])cc([N+](=O)[O-])c2C)C3)c1 (stereo not given)	5	10	-1
O=C(Nc1ccc([N+](=O)[O-])cc1)Nc1ccc(OC(F)F)c(Cl)c1	99*	-6	100*
O=C1NC(=O)C(=Cc2ccc(O)cc2)S1	-3	11	-8
Clc1ccc(/C=C/c2nc3ccccc3[nH]2)c(Cl)c1	75	17	92*
CCCCN(CC)S(=O)(=O)c1ccc(C(=O)Nc2nnc(COC)o2)cc1	17	3	1
CCOC(=O)c1ccc(-c2c(-c3ccccc3OC)oc3ccccc23)cc1F	-5	10	92*
CC(=Cc1ccccc1)C=C1SC(=S)N(CCCC(=O)Nc2ccc(C(=O)O)cc2)C1=O	48	9	66
CCOC(=O)C1=CCC2c3c(c4ccc(OC)cc4n3C)C(=O)C1N2S(=O)(=O)c1ccc(C)cc1 (stereo not given)	-2	5	-21
